Assay results taken from PubChem BioAssay AID463173 (ICCB-Longwood Screening Facility, Harvard Medical School, 2010).
About 4,300 (8.3%) of roughly 52,000 compounds were called active. The list comes from a sample in which actives are over-represented; it also holds similar structures and randomly drawn compounds. Unmarked numbers belong to inactive results. Rule as the data show it: active = survival mostly below about 52% (no sharp cut-off); inactive = mostly above about 56%.

Each compound was assayed on DeltatarO mutant (assay: growth inhibition of S. aureus wild type versus tarO mutant, primary screen, teichoic acid synthesis inhibitors, RN4220, OD600 (AID 463173)). Conditions: OD600, 18 h, hits give low values, screened at 18.75 µg/mL (by protocol).

SMILES | survival
C=Cc1ccc(Cn2c(C(=O)O)c(CNCCc3ccccc3)c3ccc(C)cc32)cc1 | 92%
CCOC(=O)/C(C#N)=C/c1ccc(-c2ccc(C)cc2)o1 | 98%
Cc1ccc(NC(=O)Cn2cc(C(=O)C3CC3)c3ccccc32)cc1 | 148%
Cc1ccc(N2C(=O)c3[nH]nc(-c4ccc(Cl)cc4)c3C2c2ccc(F)cc2)cc1 (stereo not drawn) | 44% (active)
CCC(=O)N1CCc2cc(Br)cc(S(=O)(=O)N3CCC(C(=O)Nc4ccc(OC)cc4)CC3)c21 | 8% (active)
O=c1c2sc3ccccc3c2n(Cc2cccc(C(F)(F)F)c2)c(=O)n1-c1ccccc1 | 73%
N#CC(C(=O)c1ccc(F)cc1)c1nc2ccccc2[nH]1 (stereo not drawn) | 86%
Cc1cc(OCC(O)CN2CCN(c3cccc(Cl)c3)CC2)ccc1Cl (stereo not drawn) | -1% (active)
Cc1oc2ncn(CC(C)C)c(=O)c2c1C(=O)Nc1ccc(Cl)cn1 | 86%
O=C(CN1C(=O)COc2ccc(S(=O)(=O)N3CCCC3)cc21)N1CCN(c2cccc(C(F)(F)F)c2)CC1 | 79%
COC(=O)c1ccc(C(=O)OC)c(NC(C)=O)c1 | 73%
COc1ccc2c(c1)c(CC(=O)Nc1cc(C)c(OC)c(C)c1)c(C)n2C(=O)c1ccc(Cl)cc1 | 71%
COC(=O)CSc1nc2ccccc2s1 | 94%
O=C(CSc1ncc(-c2ccccc2)[nH]1)Nc1cccc(Br)c1 | 9% (active)
CCC(=O)Nc1ccccc1-c1nc2ccccc2n(C(CC)C(=O)Nc2cccc(C(C)=O)c2)c1=O (stereo not drawn) | 91%
COc1ccccc1NC(=O)C1=C(C)Nc2c(C(=O)Nc3cccc(C)c3)cnn2C1c1ccccc1C (stereo not drawn) | 89%
CCCCOC(=O)c1ccc(NC(=O)c2cc(-c3ccccc3)on2)cc1 | 91%
CCn1nnc2cc(C(=O)Nc3ccc(OC)cc3)ccc21 | 102%
COc1ccc(CNc2nc(-c3ccco3)nn2S(=O)(=O)c2ccc3ccccc3c2)cc1OC | 58% (active)
Clc1ccc(-c2noc3ncnc(NCCc4ccccc4)c23)cc1 | 78%
CCc1ccccc1NC(=O)COCc1cc(-c2ccco2)on1 | 55%

SMILES | survival
CCOc1ccc(-c2nonc2NC(=O)c2oc3cc(C)c(C)cc3c2C)cc1OCC | 43% (active)
CC(C)CCN(Cc1ccco1)C(=O)c1cc2c(s1)-c1ccccc1OC2 | -4% (active)
Cc1ccc(CNC(=O)C2CCCCN2S(=O)(=O)c2ccc(F)cc2)cc1 (stereo not drawn) | 84%
Cc1cccc(CN2CCN(CC(=O)NCc3ccc(Cl)cc3)C2=O)c1 | 72%
COc1ccc(-c2cc(C(=O)Oc3ccc(C)cc3)c3ccccc3n2)cc1 | 11% (active)
Clc1ccc(CCNc2nc3ccccc3c3nc(-c4ccccc4)nn23)cc1 | 29% (active)
Cc1ccc2nc(-c3cccs3)c(Nc3c(C)cccc3C)n2c1 | 35% (active)
CCOC(=O)c1ccc(Nc2nc3ccc(C(=O)c4ccccc4)cc3n3c(C)nnc23)cc1 | 109%
Cc1ccc(Nc2cc(=O)[nH]c(=O)[nH]2)cc1C | 72%
COc1ccc(C(=O)Oc2c(Sc3ccc(Cl)cc3)c(C)nn2C(C)(C)C)cc1OC | 56%
COc1cc(NS(=O)(=O)c2ccc3c(c2)CC(=O)N3)cc(OC)c1OC | 74%
COc1cccc(CNC(=O)C(Cc2ccccc2)NS(=O)(=O)c2ccc3c(c2)CCN3C(C)=O)c1 (stereo not drawn) | 70%
CC1=C(C(=O)Nc2ccc(Cl)cc2)C(c2ccccc2C)n2ncc(C(=O)Nc3ccc(C)cc3)c2N1 (stereo not drawn) | 54%
CCn1c(NC(C)=O)nc2ccccc21 | 85%
O=CN1CCN(C(=O)c2ccc(F)cc2)CC1 | 78%
CCOc1ccc2[nH]c(=O)c(CN(Cc3ccccc3OC)C(=O)N3CCCC3)cc2c1 | 96%
COc1ccc(OC)c(CCNC(=O)CCn2c(=O)c3cccn3c3ccc(F)cc32)c1 | 58%
O=C(NCCc1ccccc1)c1ccc2c(c1)CCN2S(=O)(=O)c1ccccc1 | 38% (active)
COc1cccc(-c2cn3c(n2)sc2cc(C(=O)NCCCc4ccccc4)ccc23)c1 | 54%
CCOc1ccc(NC(=O)Cn2c(=O)c(CNc3ccc(CC)cc3)cc3cc4c(cc32)OCO4)cc1 | 47% (active)
COc1ccc(OC)c(NC(=O)c2nnn(CC(=O)Nc3ccc(C(C)C)cc3)c2N)c1 | 63%

SMILES | survival
COc1ccc(C2C=C(c3ccc(Cl)cc3)Nc3nc(NC(=O)CCC(=O)O)nn32)cc1 (stereo not drawn) | 74%
COc1ccc(NC(=O)c2sc3nc4c(cc3c2N)CCCCCC4)cc1 | 127%
Cc1ccc(Cl)cc1NC(=O)CSC1=Nc2ccccc2C2=NC(Cc3ccccc3)C(=O)N12 (stereo not drawn) | 71%
O=C1C2=C(Nc3ccccc3SC2c2c(F)cccc2Cl)c2ccccc21 (stereo not drawn) | 94%
Cc1nn(-c2ccccc2)c(OC(=O)C(C)C)c1Sc1ccc(Cl)cc1 | 36% (active)
CC(C)CN1CCc2nc(N3CCN(c4ncccn4)CC3)ncc2C1 | 72%
COc1ccc(-c2ccc(CCC(=O)O)n2CC(=O)Nc2cccc(Cl)c2C)cc1 | 46%
COC(=O)C1C(=O)NC(S)=C(C#N)C1c1ccccc1Cl (stereo not drawn) | 89%
CC(C)(C)C(=O)Cn1c(=O)n(-c2ccccc2)c(=O)c2c3c(sc21)CCC3 | 80%
Cc1ccc(C)c(NC(=O)CN2C(=O)CSc3nc(C)cc(C)c32)c1 | 103%
CC(=O)N1c2ccccc2C(=O)C1N1CCN(c2ccccc2F)CC1 (stereo not drawn) | 90%
O=c1[nH]c(C2CCCNC2)nc2c1nnn2Cc1ccccc1 (stereo not drawn) | 98%
Cc1n[nH]c(C)c1S(=O)(=O)N(CC(=O)Nc1ccc(C(F)(F)F)cc1)c1ccc(C(C)C)cc1 | 46% (active)
Cc1ccc(C=C2C(=O)N(C)C(=O)N(C)C2=O)cc1 | 82%
COC(=O)c1c(NC(=O)CS(=O)(=O)c2ccc(C)cc2)sc2c1CCCCC2 | 76%
CCOc1ccc(N(CC)C(=O)c2nn(-c3ccc(OC)cc3)c(=O)c3c2c2ccccc2n3C)cc1 | 82%
O=c1oc2c3c(ccc2c2ccccc12)OCN(Cc1ccccc1Cl)C3 | 68%
Cc1[nH]c2ccccc2c1C1(O)C(=O)N(Cc2ccccc2)c2ccc(Br)cc21 (stereo not drawn) | 3% (active)
COCCn1c(SCC(=O)c2c[nH]c3ccccc23)nc2cc(C(=O)NCC(C)C)ccc2c1=O | 100%
Cc1cc2nn(-c3ccccc3)nc2cc1NC(=O)c1cccc2c(Cl)cccc12 | 43% (active)
Cc1ccc(C(=O)NCc2ccccc2)cc1NC(=O)c1nsc2ccccc12 | 84%
